± gives the standard deviation of the averaged measurements.
Tests used:
Molm13 = assay: cell viability relative to DMSO control (bortezomib = 0%); higher = less growth inhibition; conditions: 10 nM; 72 h
In short: (§1)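 FLT3-ITD+ acute myeloid leukemia cells were dispensed onto a library of 679 approved and investigational compounds in 384-well plates, at 1000 cells per well in 50 µL and a single 10 nM dose, for 72 h. The screen was run in duplicate. Cell viability was read by CellTiter-Glo luminescence on an EnVision reader. Values were converted to percentages by per-plate linear regression between DMSO-treated cells (100%) and positive-control-treated cells (0%).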

Mv4-11 = assay: as above; conditions: 10 nM; 72 h
In short: as §1

SMILES	cell viability (Molm13) [%]	cell viability (Mv4-11) [%]
CNC(=O)c1ccc(Nc2ncc(C(F)(F)F)c(NCc3nccnc3N(C)S(C)(=O)=O)n2)cc1	90.2 ± 16	99.5 ± 3.4
N#Cc1c(-c2ccccc2)cc(-c2cc(Br)ccc2O)[nH]c1=O	125 ± 30	114 ± 9.7
Cn1cc(C2=C(c3cn(CCCN)c4ccccc34)C(=O)NC2=O)c2ccccc21 [Bisindolylmaleimide VIII (acetate)]	111 ± 18	119 ± 26
COc1ccc(C(=C2C(=O)Nc3ccccc32)c2ccc(OC)cc2)cc1	95.1 ± 2.4	103 ± 5
Cc1ccc(NC(=O)c2ccc(CN3CCN(C)CC3)cc2)cc1Nc1nccc(-c2cccnc2)n1 [Imatinib (STI571)]	97.6 ± 9.5	97.2 ± 9.2
CCNc1nc(Nc2cc(F)c(C(=O)N3CCOCC3)cc2OC)ncc1C(F)(F)F	105.79 ± 0.065	102.3 ± 0.71
O=C(Nc1cc(Cl)cc2c1[nH]c1cnccc12)c1cccnc1	110 ± 1.9	110.7 ± 0.66
Cc1c(NC(=O)OC[C@@H]2COCCN2)cn2ncnc(Nc3ccc4c(cnn4Cc4cccc(F)c4)c3)c12	105 ± 8	112 ± 11
